Screening results: PubChem BioAssay, several laboratories
In the library only some 2.3% were active in any assay of this set; here they are far more common.
MEKK3 PB1 HTS: MEKK3-MEK5 PB1 interaction, increase or decrease; bead-based flow cytometry, Alexa488-MEK5 binding to MEKK3; actives lie on both sides; 0 = blocked by unlabeled MEK5, 100 = vehicle; 290,000 compounds, 1.4% hits; binding response (% of control), % at 10 µM; AID 1529;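 active = binding response more than 3 SD above or below the average of its plate-row segment, actives on both sides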;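 note: Alexa488 bead fluorescence after subtracting the streptavidin-only scavenger bead signal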
MEKK2 WT-MEK5: raises or lowers MEK5 binding to wildtype human MEKK2 PB1 domain. Q9Y2U5. bead flow cytometry, Alexa488-MEK5 binding to MEKK2 WT; actives lie on both sides. binding response (% of control), % at 10 µM. 290,000 compounds, 1.1% hits; in the data active = binding response below about 67% or above about 130%
UBC13 polyUb: human UBC13 polyubiquitination inhibition. P61088. UBC13 polyubiquitin chain formation, TR-FRET. inhibition, % at 20 µM. 330,000 compounds, 0.47% hits. AID 485273; in the data active = inhibition above about 45%, passing the limit was not always enough
Target sequence (P61088 whole entry, looked up): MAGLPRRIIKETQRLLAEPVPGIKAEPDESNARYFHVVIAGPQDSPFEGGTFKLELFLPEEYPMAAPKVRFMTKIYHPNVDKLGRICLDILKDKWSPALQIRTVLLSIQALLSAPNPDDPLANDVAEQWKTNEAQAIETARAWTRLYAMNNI
MEKK2 mut-MEK5: signal of MEK5 binding to mutant human MEKK2 PB1 domain; bead flow cytometry, Alexa488-MEK5 binding to MEKK2 mutant; percent response, % at 10 µM; 290,000 compounds, 0.35% hits; in the data active = percent response above about 24%, passing the limit was not always enough
MEKK2wt confirm: raises or lowers MEK5 binding to wildtype human MEKK2, retest; shares compounds with MEKK3 PB1 HTS; binding response (% of control), % at 10 µM; bead flow cytometry, Alexa488-MEK5 binding to MEKK2 WT; actives lie on both sides; 5,900 compounds, 2.4% hits; in the data active = binding response below about 16% or above about 210%; inactive = in between
MEKK2mut confirm: signal of MEK5 binding to mutant human MEKK2, retest; percent response, % at 10 µM; 5,900 compounds, 2% hits; AID 1893; bead flow cytometry, Alexa488-MEK5 binding to MEKK2 mutant; shares compounds with MEKK3 PB1 HTS; in the data active = percent response mostly above about 71%, no sharp cut-off; inactive = mostly below about 38%;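 note: higher means compound restores mutant binding toward wildtype level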
MEKK3 confirm: MEKK3-MEK5 PB1 inhibition, single concentration confirmation | shares compounds with MEKK3 PB1 HTS | bead flow cytometry, Alexa488-MEK5 binding to MEKK3; stronger effect = lower value | binding response (% of control), % at 10 µM | 5,900 compounds, 1.8% hits | AID 1894;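 active = binding response below 72% of control, or above a set upper limit, though filed actives all read lower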
Large screens that a line does not name were inactive (follow-up assays come after a bar, where shown); [ ] = dose if it differs, or a comment.

S=C(NCCc1ccc(Cl)cc1)NCc1ccccc1	none
Cc1cccc(OCc2nnc(SCC(=O)c3c(N)n(C4CC4)c(=O)[nH]c3=O)o2)c1	none (no result: MEKK3 PB1 HTS, MEKK2 WT-MEK5, MEKK2 mut-MEK5)
Cc1cccc(NC(=S)NNC(=O)c2ccc3c(c2)OCO3)c1	none
O=c1o[nH]c(-c2ccccc2)c1C1=NCCCCC1	MEKK3 PB1 HTS 73[inhibitor] | MEKK2wt confirm inactive | MEKK2mut confirm inactive | MEKK3 confirm inactive
Cc1cccc(C(C)C)c1NC(=O)COC(=O)CN1C(=O)C2CC=CCC2C1=O (configuration not stated)	none (no result: MEKK3 PB1 HTS, MEKK2 WT-MEK5, MEKK2 mut-MEK5)
CCC[C@@H](CNC)NC[C@H](Cc1ccccc1)NCCCCc1ccccc1	MEKK2 WT-MEK5 154 | MEKK2wt confirm inactive | MEKK2mut confirm inactive | MEKK3 confirm inactive
COc1ccc(NC(=O)COC(=O)CNC(=O)c2cc(OC)c(OC)c(OC)c2)cc1	MEKK3 PB1 HTS 145 | MEKK2wt confirm inactive | MEKK2mut confirm inactive | MEKK3 confirm inactive
COc1ccccc1N1CCN(C(=O)c2cccc(S(=O)(=O)Nc3ccccc3F)c2)CC1	none (no result: MEKK3 PB1 HTS, MEKK2 WT-MEK5, MEKK2 mut-MEK5)
O=C(Cn1cnc2scc(-c3cccc([N+](=O)[O-])c3)c2c1=O)NCc1ccco1	none
COc1ccccc1N1CCN(S(=O)(=O)c2ccccc2F)CC1	MEKK3 PB1 HTS 45.0[inhibitor] | MEKK2wt confirm inactive | MEKK2mut confirm inactive | MEKK3 confirm inactive
CCOC(=O)N1CCN(c2c(N3CCN(c4ccccc4F)CC3)c(=O)c2=O)CC1	MEKK3 PB1 HTS 72[inhibitor] | MEKK2wt confirm inactive | MEKK2mut confirm inactive | MEKK3 confirm 70
CN(CCO)C(=O)C1CCN(c2ncc(C(F)(F)F)cc2Cl)CC1	none
O=C(COC(=O)CC1SC(N2CCCC2)=NC1=O)Nc1ccc(Br)cc1 (configuration not stated)	none (no result: MEKK3 PB1 HTS, MEKK2 WT-MEK5, MEKK2 mut-MEK5)
C=CCNC(=O)c1c(Cl)nc(C)c([N+](=O)[O-])c1C	MEKK3 PB1 HTS 155.0 | MEKK2wt confirm inactive | MEKK2mut confirm inactive | MEKK3 confirm inactive
COc1ccccc1C(=O)NCCC(=O)NCCC12CC3CC(CC(C3)C1)C2	none
CCOC(=O)c1c(C)[nH]c(O)c1C=Nc1ccc(Cl)cc1	none
CCN1CCCC1CNS(=O)(=O)c1ccc(Cl)c(C(F)(F)F)c1 (configuration not stated)	none
COC(=O)c1ccc2c(c1)C(C)(C)C(/C=C/c1ccccc1O)=[N+]2C	MEKK2 WT-MEK5 -1.0[inhibitor] | MEKK2wt confirm inactive | MEKK2mut confirm inactive | MEKK3 confirm inactive
CCc1ccc(NC(=O)C(=O)N/N=C(\C)CC(=O)Nc2ccc(OC)cc2)cc1	none
COc1cc(/C=C/c2noc(-c3ccccc3O)n2)ccc1OC(C)=O	MEKK3 PB1 HTS 129.0 | MEKK2wt confirm inactive | MEKK2mut confirm inactive | MEKK3 confirm inactive
CCN(CC)C(=O)CC(c1cc(OC)c(OC)c(OC)c1)c1c(OC)cc(OC)c2c(-c3ccccc3)cc(=O)oc12 (configuration not stated)	MEKK3 PB1 HTS 133, MEKK2 WT-MEK5 160 | MEKK2wt confirm inactive | MEKK2mut confirm inactive | MEKK3 confirm inactive
COc1ccc(/C=N/NC(=O)CSc2n[nH]c(=O)[nH]c2=O)cc1	MEKK3 PB1 HTS 74.0[inhibitor] (no result: UBC13 polyUb) | MEKK2wt confirm inactive | MEKK2mut confirm inactive | MEKK3 confirm inactive
CCOC(=O)c1ccc(NC(=O)CCc2nc(-c3ccccc3)no2)cc1	MEKK3 PB1 HTS 130.0 | MEKK2wt confirm inactive | MEKK2mut confirm inactive | MEKK3 confirm inactive
COc1ccc(C(CCN2CCCC(C)C2)c2c(OC)cc(OC)c3c(C)cc(=O)oc23)cc1 (configuration not stated)	MEKK2 WT-MEK5 138 | MEKK2wt confirm inactive | MEKK2mut confirm inactive | MEKK3 confirm inactive
OC(CNCCc1ccc(C(F)(F)F)cc1)COc1ccc2ccccc2c1 (configuration not stated)	none
O=C(N/N=C/c1ccc([N+](=O)[O-])cc1)c1cnccn1	MEKK3 PB1 HTS 66[inhibitor] | MEKK2wt confirm inactive | MEKK2mut confirm inactive | MEKK3 confirm inactive
O=S(=O)(c1cccc2nsnc12)N1CCN(c2ccc(F)cc2)CC1	MEKK3 PB1 HTS 72.0[inhibitor] | MEKK2wt confirm inactive | MEKK2mut confirm inactive | MEKK3 confirm inactive
CCCCCCOC(=O)C(C#N)c1nc2ccccc2nc1N1CCN(CC)CC1 (configuration not stated)	MEKK2 WT-MEK5 158.0 | MEKK2wt confirm inactive | MEKK2mut confirm inactive | MEKK3 confirm inactive
COC(=O)c1ccc(-c2ccc(Cl)cc2)nc1C	none
COC(=O)C1=C(C)N(Cc2ccccc2)C(=NCc2ccco2)N[C@H]1c1cccc(F)c1	none (no result: MEKK3 PB1 HTS, MEKK2 WT-MEK5, MEKK2 mut-MEK5)
CC(C)(C)N(Cc1ccccc1)C(=O)CCc1ccccc1	none
COc1ccc(Cc2nnc(SCC(=O)Nc3ccc(N4CCOCC4)cc3)n2C)cc1	none
Cc1ccc(/C=C2\SC(=S)N(CCC(=O)NCCCN3CCOCC3)C2=O)cc1	none
O=C(O)c1ccc(N/N=C/c2c(F)cccc2Cl)cc1	none
O=C(CSc1nc2nc3c(cc2c(=O)n1-c1ccccc1)CCCC3)Nc1ccccc1	MEKK3 PB1 HTS 131 | MEKK2wt confirm inactive | MEKK2mut confirm inactive | MEKK3 confirm inactive
COc1ccccc1C(CCNCc1ccccc1)c1ccc(OC(C)C)cc1 (configuration not stated)	MEKK2 WT-MEK5 158, MEKK2 mut-MEK5 24 | MEKK2wt confirm inactive | MEKK2mut confirm inactive | MEKK3 confirm inactive
Cn1c(C(=O)c2ccncc2)cc2ccccc21	none
CCCCSc1cc(=O)[nH]c(N)n1	MEKK3 PB1 HTS 70[inhibitor] | MEKK2wt confirm inactive | MEKK2mut confirm inactive | MEKK3 confirm inactive
CC(C(=O)N1CCc2ccccc21)n1cnc2c1c(=O)n(C)c(=O)n2C (configuration not stated)	none (no result: MEKK3 PB1 HTS, MEKK2 WT-MEK5, MEKK2 mut-MEK5)
COC(=O)c1cc(Cn2nc(C(=O)O)c3ccccc3c2=O)oc1C	none
S=C(Nc1ccccc1Cl)NC1CCN(Cc2ccccc2)CC1	MEKK3 PB1 HTS 69[inhibitor] | MEKK2wt confirm inactive | MEKK2mut confirm inactive | MEKK3 confirm inactive
COc1ccc(/C=N\NC(=O)CNC(=O)C(c2ccccc2)c2ccccc2)cc1[N+](=O)[O-]	MEKK3 PB1 HTS 143 | MEKK2wt confirm inactive | MEKK2mut confirm inactive | MEKK3 confirm inactive
C=CCc1cccc(CNc2c(C)cc(C)cc2C)c1O	MEKK3 PB1 HTS 70.0[inhibitor] | MEKK2wt confirm inactive | MEKK2mut confirm inactive | MEKK3 confirm inactive
Cc1ccc(NC(=O)CN(C)C(=O)CN2C(=O)NC(C)(c3ccccc3)C2=O)cc1 (configuration not stated)	MEKK3 PB1 HTS 79.0[inhibitor] | MEKK2wt confirm inactive | MEKK2mut confirm inactive | MEKK3 confirm inactive
CCN(CC)CC(=O)Nc1ccc(-c2nc3cc(NC(=O)CN(CC)CC)ccc3o2)cc1	none
CCn1c(SCC(=O)NNC(=S)Nc2ccc(C)cc2)nnc1-c1ccc(Cl)cc1	MEKK3 PB1 HTS 134 | MEKK2wt confirm inactive | MEKK2mut confirm inactive | MEKK3 confirm inactive
S=C(Nc1ccccc1Cl)N1CCN(Cc2ccccc2)CC1	none
